Measured values reported in PubChem BioAssay (NCATS).
Records with an inconclusive call do not appear. Entries that show only a call come without a potency. The source made the active and inactive calls. Calls come from the whole dose curve.

What was measured:
[1] = Primary qHTS for Huh7 cytotoxicity: counterscreen for inhibitors of MERS-S pseudotyped particle cell entry (AID 1479147)
[2] = Primary qHTS for inhibitors of MERS-S pseudo-typed particle cell entry (AID 1479149); note: nearly all actives have a fitted effect of over 60% in size; note: potency is the fitted concentration of half-maximal effect
[3] = Primary qHTS for Vero E6 cytotoxicity: counterscreen for inhibitors of SARS-S pseudo-typed particle cell entry (AID 1479150)
[4] = Confirmatory qHTS for VERO E6 Cytotoxicity Assay: Counterscreen for SARS-CoV-2 CPE Assay (AID 1508605); note: series mostly up to about 20 µM; nearly all actives have a fitted effect of over 60% in size

Compound	Potency [1]	Potency [2]	Potency [3]	Potency [4]
CCOC(=O)C1=C(COCCN)NC(C)=C(C(=O)OC)C1c1ccccc1Cl (centres undefined)	inactive	inactive	inactive	inactive
C=CC1=C(C(=O)O)N2C(=O)[C@@H](NC(=O)/C(=N\O)c3csc(N)n3)[C@H]2SC1 (stereo in doubt)	inactive	inactive	inactive	
C#CCC(Cc1cnc2nc(N)nc(N)c2n1)c1ccc(C(=O)N[C@@H](CCC(=O)O)C(=O)O)cc1 (some centres undefined)		inactive		
CN(C)c1ccc2nc3ccc(=[N+](C)C)cc-3sc2c1		7.08 µM (active)		
